HT1080 IDH1KD tx – toxicity to HT-1080 IDH1 knockdown cells (counter line) | Potency, µM (titrated, usually from 46.1 µM), hits mostly cytotoxic | 360,000 compounds, 2% hits | AID 686971 | HT-1080 IDH1 knockdown viability, ATP luminescence, 48 h
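HT-1080-IDH1KD cells (IDH1 knocked down), 750/well in RPMI with 5% FBS, treated with compound 48 h at 37 degrees C. Viability by CellTiter-Glo luminescence, normalised to DMSO and no-cell wells; concentration-response curves classed.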
ELG1 DNA repair – blocks ELG1-dependent DNA repair in HEK293T cells. Potency, µM (doses to about 46.1 µM), most hits filed as inhibitors. HEK293T ELG1-luciferase reporter, luminescence, 16 h; DNA damage induced by 5-fluorouridine. 330,000 compounds, 2.3% hits; note: nearly all actives have a fitted effect of over 55% in size
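Step one: seed 2,000 cells per well. Step two: pin-transfer compound or DMSO alongside 5-fluorouridine. Step three: incubate 16 hr, 37 °C, 5% CO2. Step four: add ONE-Glo, wait 30 min, read luminescence.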
DT40 TDP1 CPT – DT40-hTDP1 cell growth loss with CPT | chicken DT40 Tdp1-/-;hTDP1 cells + 20 nM CPT, ATP luminescence, 48 h | Potency, µM (series often up to 46.2 µM), most hits filed as inhibitors | 420,000 compounds, 12% hits | AID 686979; note: nearly all actives have a fitted effect of over 55% in size
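Chicken DT40 Tdp1-/- cells stably complemented with human TDP1 were seeded at 400 cells/well in medium containing 20 nM camptothecin, exposed to pin-transferred compounds, and grown at 37 °C for at least 48 hr. Viability was read as ATP luminescence.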
DT40 TDP1 no CPT – qHTS for Inhibitors of human tyrosyl-DNA phosphodiesterase 1 (TDP1): qHTS in cells in absence of CPT | 420,000 compounds, 15% hits | Potency, µM (doses to about 46.2 µM), actives largely listed as inhibitors | DT40 Tdp1-/- hTDP1 cells, no CPT, ATP luminescence, 48 h; note: nearly all actives have a fitted effect of over 55% in size
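Readout: luminescence from CellTiter-Glo after 30 min in the dark at RT. Cells: DT40 Tdp1-/- with stable hTDP1, 400/well. Exposure: compounds alone, ≥48 hr, 37 °C.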
IL-1B inflam inh – blocks inflammasome-driven IL-1 beta release; activity change, % at 57.5 µM; THP-1 LPS/ATP IL-1B secretion, AlphaLISA, 16 h; stronger effect = lower value; 360,000 compounds, 4.7% hits; AID 743279; in the data active = activity change below about -50%; inconclusive = mostly about -30% to -49%
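THP-1 cells pretreated 1 hr with compounds (up to 57.5 uM final), then stimulated with LPS (250 ng/mL final) plus ATP (1.25 mM final); secreted IL-1B measured by AlphaLISA after 16 hr, decreased signal indicating inhibition.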
HT1080-NT tox – kills 2HG-producing HT-1080-NT fibrosarcoma cells | HT-1080-NT fibrosarcoma viability, CellTiter-Glo ATP luminescence, 48 h | Potency, µM (highest dose often 46.1 µM), most hits filed as cytotoxic | 360,000 compounds, 1.6% hits | AID 686970;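 note: NT is the 2HG producing partner of a matched IDH1 knockdown line; nearly all actives have a fitted effect of over 55% in size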
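A 48-hour cytotoxicity screen used HT-1080-NT cells plated 2 hours before compound delivery. ATP-based CellTiter-Glo luminescence measured viability, normalized to DMSO and no-cell controls.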
A number is an active result; - = inactive; ? = inconclusive; . = not tested or not shown; [ ] = remark or other dose. Compounds with a hit are over-represented: about 19% of the library has one in this group of screens. Unless noted, calls come from the whole dose curve; as a rule, active = well fitted curve in the direction sought with a large enough effect; inconclusive = small, poorly fitted or top-dose-only effect, or another doubt; inactive = no such curve, though single readings can be large; an effect the other way counts as inactive or inconclusive.

SMILES	HT1080 IDH1KD tx	ELG1 DNA repair	DT40 TDP1 CPT	DT40 TDP1 no CPT	IL-1B inflam inh	HT1080-NT tox
CCOC(=O)C1(Cc2ccccc2C(F)(F)F)CCN(CC(O)CO)CC1 (stereo not given)	-	-	-	-	-	-
CCc1[nH]nc2c1C(c1cccnc1)C(C#N)=C(N)O2 (stereo not given)	-	.	-	-	-	-
Cc1ccc(C)c(OCCn2c(-c3ccc(Cl)cc3)nc3ccccc3c2=O)c1C	.	.	-	-	.	.
COc1cccc(NC(=O)COC(=O)c2ccccc2C(=O)N(C)c2ccccc2)c1	-	-	-	?	-	-
O=C(O)CSc1ncnc2sc3c(c12)CCC3	-	?	?	?	-	-
Cc1nc(Nc2ccncc2)c2oc3ccccc3c2n1	13µM	16µM	10µM	12µM	-93	-[9.24 µM]
C#CNC(=O)C1(CC=C)CCNCC1	-	-	-	-	-	-
COc1ccc2c(c1)C1OCCC1C(c1ccco1)N2 (stereo not given)	?	.	23µM	?	?	?
O=c1c(-c2ccc(Cl)cc2)nc2cnc(N3CCOCC3)nc2n1CCc1ccccc1	.	.	-	-	.	.
CC1=C(C(=O)N2CCOCC2)CC(CC(=O)NC(c2ccccc2)c2ccccc2)C(=O)N1Cc1ccc(C(C)(C)C)cc1 (stereo not given)	-	.	?	16µM	-	-
CCCC(=O)Nc1ccc2oc(-c3ccncc3)nc2c1	-	-	-	-	-	-
Cc1cc(C)nc(N2CCCC(C(=O)Nc3cccc(Cl)c3)C2)n1 (stereo not given)	-	-	?	?	-	-
Cc1ccc(C(=O)NC(C)CCc2ccccc2)cc1S(=O)(=O)N1CCOCC1 (stereo not given)	-	18µM	?	?	-	-
O=C1c2ccccc2C(c2nnnn2-c2ccc3c(c2)OCCO3)N1Cc1ccco1 (stereo not given)	-	.	?	?	-	-
C=CC(N)CCC(=O)O (stereo not given)	.	.	-	-	.	.
CC(C)[C@H]1COCCS(=O)(=O)N1Cc1ccc(Cl)cc1	-	-	?	?	-	-
O=C(Nc1nnc(SCC(=O)N2CCCCC2)s1)c1c(F)cccc1F	-	-	-	-	-	-
COc1ccc(S(=O)(=O)N2CCOC23CCN(S(=O)(=O)c2c(C)cc(C)cc2C)CC3)cc1	-	?	?	16µM	-	-
CCc1noc(C)c1C(=O)NCCN1C(=O)S/C(=C\c2ccc(OC)cc2)C1=O	-	-	23µM	16µM	-	-
COc1cc(NC(=O)c2cc(-c3ccc(C)cc3)on2)cc(OC)c1OC	-	-	-	?	-	-
CC[n+]1ccc(/C=C/c2ccc(N(C)C)cc2)c2ccccc21	1.3µM	?	0.073µM	0.0065µM	-106	?
CCCCS(=O)(=O)c1oc(-c2ccc(F)cc2)nc1S(=O)(=O)c1ccc(C)cc1	.	.	1µM	0.58µM	.	.
C#CC(c1ccccc1)(c1ccccc1)n1ccnc1	-	.	?	23.1µM	-	-
Cc1ccc(-n2cc(CNC(C)c3cnn(C)c3)c(-c3ccc(F)cc3)n2)cc1 (stereo not given)	-	-	18µM	21µM	-	-
Cc1ccc(NC(=O)Cn2cc(S(=O)(=O)c3ccc(C)cc3)c(=O)c3cc4c(cc32)OCO4)cc1	.	.	-	-	.	.
COC(=O)c1ccccc1NC(=O)CN1CCN(C23CC4CC(CC(C4)C2)C3)CC1	-	?	29µM	?	-	-
O=C(NCc1ccccc1)c1cc(C2CCCN(C(=O)c3ccc4c(c3)CCO4)C2)on1 (stereo not given)	-	.	?	?	-	-
CC(=O)c1ccc(N2CCN(C(=S)Nc3cc(C)ccc3C)CC2)cc1	-	-	-	?	-	-
CNC(=O)C1=C(C)Nc2nc3ccccc3n2C1c1cccc(OC)c1 (stereo not given)	-	-	-	-	-	-
